Only some compounds are listed: those with a hit (about 19% of all), similar ones and a draw of the others.
AMA1 RON2 block: qHTS for Inhibitors of AMA1-RON; Towards Development of Antimalarial Drug Lead: Primary Screen; Plasmodium falciparum AMA1 (3D7) - RON2 peptide interaction; AlphaScreen AMA1-biotinylated RON2 peptide binding; Potency, µM (top dose mostly 58.2 µM), usual class: inhibitors; 0.2% of 360,000 active; note: nearly all actives have a fitted effect of over 45% in size
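AMA1 (3D7) with his tag at 25 nM final met compounds first, then biotinylated RON2 peptide at 25 nM; detection used donor plus acceptor beads, 10 µg/mL apiece, read by AlphaScreen after 30 min at room temperature.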
Cycloheximide cs: Cycloheximide Counterscreen for Small Molecule Inhibitors of Shiga Toxin; 12% of 300,000 active; AID 2314, 2010; max response, %; cell reporter, cycloheximide protein synthesis inhibition counterscreen; in the data active = max response mostly above about 13%, no sharp cut-off; inactive = mostly below about 14%; note: read at 38.3 µM for the half of the compounds with a filed dose
SARS PLP yeast: qHTS of Yeast-based Assay for SARS-CoV PLP; S. cerevisiae expressing SARS-CoV PLpro, growth rescue; Potency, µM (series often up to 32.9 µM), hits mostly activators; 0.19% of 330,000 active; calls by dose curve; note: nearly all actives have a fitted effect of over 55% in size
Pf growth 96h: Primary qHTS for delayed death inhibitors of the malarial parasite plastid, 96 hour incubation. P. falciparum luciferase reporter growth, 96 h. Potency, µM (titrated, usually from 28.7 µM), most hits filed as inhibitors. 6.9% of 320,000 active. AID 504834, 2011
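Two parasite generations (96 h, 37 C, 5% CO2) of compound exposure in infected erythrocytes (0.05% parasitemia, 2% hematocrit). Luciferase-reporter P. falciparum; decreased luminescence indicates inhibited growth, aimed at apicoplast-acting delayed death.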
Pf growth 48h: Primary qHTS for delayed death inhibitors of the malarial parasite plastid, 48 hour incubation | 5.9% of 310,000 active | P. falciparum luciferase growth in erythrocytes, 48 h | Potency, µM (titrated, usually from 28.7 µM), hits mostly inhibitors | AID 504832, 2011
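In quantitative HTS format, infected erythrocytes bearing luciferase-reporter parasites were treated for a single generation at 37 C. Luminescence after adding detection reagent served as the growth measure.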
Shiga toxin inh: A qHTS for Small Molecule Inhibitors of Shiga Toxin; Vero cells, Shiga toxin protein synthesis inhibition reporter; inhibition, % at 38.7 µM; 9.2% of 290,000 active; AID 2315, 2010; in the data active = inhibition mostly above about 28%, no sharp cut-off; inactive = mostly below about 43%
Each line names hits and unclear results; the compound was inactive in the other large screens. Unless noted, calls come from the whole dose curve; as a rule, active = well fitted curve in the direction sought with a large enough effect; inconclusive = small, poorly fitted or top-dose-only effect, or another doubt; inactive = no such curve, though single readings can be large; an effect the other way counts as inactive or inconclusive.

Cc1ccc(OCCn2c(C)nc3ccccc32)cc1	Pf growth 48h inconclusive (no result: Shiga toxin inh)
COc1cc2c(cc1NC(=O)c1ccccc1F)CCCC2	Cycloheximide cs 50, Shiga toxin inh 93
COc1cc(CO)c(Br)cc1OCC(=O)Nc1ccccc1C	Cycloheximide cs 31.8, Pf growth 96h inconclusive
Cc1cccc(-n2ncc3c(NCc4cccs4)ncnc32)c1	Cycloheximide cs 22.6, Shiga toxin inh 114.4
Cc1ccc(C(=O)N2CCc3ccccc32)cc1	Cycloheximide cs 31, Shiga toxin inh 90
CC(CCOC1=NS(=O)(=O)c2ccccc21)NC(=O)C(=O)Nc1ccccc1 (centres undefined)	Cycloheximide cs 29.4, Shiga toxin inh 65.1
COC(=O)c1cc(C)ccc1OCc1ccc([N+](=O)[O-])cc1	none
O=C(O)CCc1nc(-c2cccs2)no1	Pf growth 96h inconclusive
O=C(CN1CCCc2ccccc21)N/N=C/c1ccc(O)cc1O	Cycloheximide cs 25.5, SARS PLP yeast inconclusive, Shiga toxin inh 71.0
CSc1nnc(NC(=O)CCc2ccccc2)s1	none
Cc1cc(C)nc(NN=CC2=C(N3CCOCC3)/C(=C/c3ccc(Cl)cc3)CC2)n1	none (no result: Cycloheximide cs, SARS PLP yeast, Pf growth 96h, Pf growth 48h, Shiga toxin inh)
COc1ccc(NS(=O)(=O)c2cccc(C(=O)NCC(c3ccc(OC)cc3)N3CCCC3)c2)cc1 (centres undefined)	Pf growth 96h 7.4µM, Pf growth 48h 6.6µM (no result: Cycloheximide cs, Shiga toxin inh)
Cc1cc2cc(CN3C(=O)c4ccccc4C3=O)ccc2n1C	Pf growth 96h inconclusive
O=C(NC1CCCCC1)C(c1ccccc1)N(Cc1ccco1)C(=O)c1csnn1 (centres undefined)	none
CNc1nc(N)c([N+](=O)[O-])c(N2CCCCCC2)n1	none
CN(CC(=O)Nc1ccccc1Cl)C1CCS(=O)(=O)C1 (centres undefined)	none (no result: Cycloheximide cs, Shiga toxin inh)
Cc1ccc(-c2cc(C(=O)NCCCn3ccnc3)c3cc(Br)ccc3n2)o1	Pf growth 96h inconclusive, Pf growth 48h 9.28µM
Cc1cc(-c2ccc3c(c2)COc2c4ccccc4nn2-3)on1	none (no result: Cycloheximide cs, SARS PLP yeast, Pf growth 96h, Pf growth 48h, Shiga toxin inh)
COc1cccc(CN2CCCC(C(=O)Nc3ccc(-c4cscn4)cc3)C2)c1 (centres undefined)	Pf growth 48h inconclusive
Cc1ccc(S(=O)(=O)N2CCN(C(=O)c3cc(S(=O)(=O)N(C)C)ccc3N3CCCC3)CC2)c(C)c1	Pf growth 96h 5.2µM, Pf growth 48h 2.9µM (no result: Cycloheximide cs, Shiga toxin inh)
CC(C)CN(CC(C)C)CC(O)COc1ccc([N+](=O)[O-])cc1 (centres undefined)	Pf growth 48h 11.7µM
Cc1ccc(S(=O)(=O)NN=Cc2ccccc2Cl)cc1	none (no result: Cycloheximide cs, SARS PLP yeast, Pf growth 96h, Pf growth 48h, Shiga toxin inh)
COc1cccc(CN2CCNC(=O)C2CC(=O)NCCN2CCOCC2)c1OC (centres undefined)	none
O=C(N/N=C/c1ccsc1)c1c[nH]c2ccccc12	Cycloheximide cs 46.7, Shiga toxin inh 66.7
CCCc1cc(C(=O)Nc2nnc(C)s2)cs1	Cycloheximide cs 33, Shiga toxin inh 128
Cc1ccc(C)c(S(=O)(=O)N2CCN(C(=O)c3cccnc3)CC2)c1	none
CC(CCc1ccccc1)NCc1cccc2ccccc12 (centres undefined)	Pf growth 96h inconclusive, Pf growth 48h inconclusive
CCC(=O)Nc1ccc(OCC2CCCO2)cc1 (centres undefined)	SARS PLP yeast inconclusive, Pf growth 96h 12µM
COc1ccc(-c2nnc(SCC(C)C)o2)cc1	Cycloheximide cs 58, Shiga toxin inh 55
CCn1c(SCC(=O)c2ccccc2)nnc1-c1ccoc1C	Cycloheximide cs 21, Shiga toxin inh 50

Bioassay records deposited in PubChem BioAssay by National Center for Advancing Translational Sciences (NCATS).
